The record followed here is PubChem BioAssay AID651678 (Sanford-Burnham Center for Chemical Genomics, 2012).

The target of this test is Sentrin-specific protease 1 (Homo sapiens) (UniProt Q9P0U3). Description: human SENP1 catalytic domain inhibitors, confirmation, biochemical, FRET endpoint, single concentration (AID 651678).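 Note: 0% = enzyme with DMSO and 100% = no enzyme control.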 To be noted: recombinant SENP1, CyPet-SUMO1-YPet FRET cleavage; at 10 µM; hits give high values.

The other results are listed elsewhere or left out. The source made the active and inactive calls. Cut-off read from the data, not from the text of the source: active = inhibition mostly above about 35% (no sharp cut-off); inactive = mostly below about 32%.

Chain of Sentrin-specific protease 1 (Homo sapiens) (Q9P0U3 419-644 limits assumed): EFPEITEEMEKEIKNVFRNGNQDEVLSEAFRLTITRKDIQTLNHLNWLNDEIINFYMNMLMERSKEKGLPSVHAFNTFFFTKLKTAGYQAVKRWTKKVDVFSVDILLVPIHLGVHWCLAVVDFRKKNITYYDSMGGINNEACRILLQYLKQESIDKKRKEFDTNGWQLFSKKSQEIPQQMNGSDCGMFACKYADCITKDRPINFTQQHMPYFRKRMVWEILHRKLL

The term inhibition denotes how much of the control response was suppressed. For `COc1ccccc1N=Nc1c(O)[nH]c(=S)[nH]c1=O`, the inhibition was 52% (active).
